Screening results from PubChem BioAssay.
B2AR arrestin ag: ADRB2 beta-arrestin recruitment. P07550. HTLA Tango cells, beta-arrestin recruitment, luciferase luminescence, 18 h. Potency, µM (series often up to 46.1 µM), actives largely listed as activators. 44,000 tested, under 10 active. AID 1347077;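 further: potency means the concentration at half of the fitted maximal effect; 0% = DMSO and full agonism = EC100 isoproterenol or metaproterenol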
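Tango cells expressing recombinant beta2-AR and beta-arrestin were treated with compounds (up to 46 microM titration) in DMEM with 1% FBS for 18 hr at 37 degrees C. Beta-arrestin recruitment drove tTA-dependent luciferase, read by luminescence; curves were fitted and classed.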
PTAP-TSG101 blk: TSG101-PTAP interaction inhibition, HIV-1 budding. Fluorescence polarization, FITC-PTAP peptide/Tsg101, 20 min. Potency, µM (titrated, usually from 115 µM), usual class: inhibitors. 44,000 tested, under 10 active. AID 1347069; further: potency means the concentration at half of the fitted maximal effect; 0% is about no effect
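Steps: Tsg101 binding domain (10 uM final) in HEPES pH 7.5/NaCl/Tween 20/EDTA/TCEP; add compound; add FITC-PTAP peptide (50 nM final); incubate 20 min r.t.; read polarization.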
GALK inhibitor: inhibits human galactokinase; recombinant GALK, Kinase-Glo ATP luminescence, 1 h; Potency, µM (top dose mostly 57.5 µM), without a hit: at the top dose activity, negative = inhibition, most hits filed as inhibitors; 44,000 tested, under 10 active; AID 1347072; P51570;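 further: plate controls were full GALK reaction for no effect and reaction lacking GALK for full effect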
Target sequence (P51570 whole entry, looked up): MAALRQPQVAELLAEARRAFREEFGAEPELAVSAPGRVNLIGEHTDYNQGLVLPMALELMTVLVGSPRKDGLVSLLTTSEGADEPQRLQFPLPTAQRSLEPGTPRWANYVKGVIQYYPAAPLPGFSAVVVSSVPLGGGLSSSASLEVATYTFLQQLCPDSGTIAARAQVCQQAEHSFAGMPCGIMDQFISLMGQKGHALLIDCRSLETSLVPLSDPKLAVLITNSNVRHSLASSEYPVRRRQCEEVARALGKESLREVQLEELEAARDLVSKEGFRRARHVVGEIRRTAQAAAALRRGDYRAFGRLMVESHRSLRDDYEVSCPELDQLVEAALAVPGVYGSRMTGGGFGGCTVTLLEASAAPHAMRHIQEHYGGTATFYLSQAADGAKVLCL
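Human GALK (5 nM) was incubated with 35 uM ATP and 100 uM galactose in 20 mM HEPES pH 8.0 with MgCl2, NaCl, DTT and BSA for 1 h at room temperature. Remaining ATP was measured by Kinase-Glo Plus luminescence.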
GALC G270D up: enhancers of human galactocerebrosidase G270D mutant activity in cells; Potency, µM (highest dose often 57.5 µM), most hits filed as activators; P54803; AID 1159614; hit rate 0.1% among 45,000; 145M-Twi-hGALC-G270D cells (Twitcher mouse brain line with human GALC G270D), HMU-beta-Gal fluorescence, 48 h; further: potency means the concentration at half of the fitted maximal effect; 0% is about no effect; nearly all actives have a fitted effect of over 65% in size
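Mutant human GALC (G270D), stably expressed in a Twitcher mouse brain cell line lacking endogenous GALC, is measured in live-treated cells via 6-hexadecanoylamino-4-methylumbelliferyl-β-galactoside hydrolysis (0.1 mM final, pH 5.2) with fluorescent detection.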
NTMT1 inh: NTMT1 methyltransferase inhibition | Q9BV86 | NTMT1 MTase-Glo SAH luminescence, purified enzyme | Potency, µM (top dose mostly 114 µM), for the others: top-dose activity change, negative = inhibition, actives largely listed as inhibitors | AID 1645870 | hit rate 2.5% among 59,000;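 further: potency means the concentration at half of the fitted maximal effect; plate controls were DMSO vehicle for no effect and no enzyme for full effect; nearly all actives have a fitted effect of over 65% in size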
Target sequence (Q9BV86 whole entry, looked up): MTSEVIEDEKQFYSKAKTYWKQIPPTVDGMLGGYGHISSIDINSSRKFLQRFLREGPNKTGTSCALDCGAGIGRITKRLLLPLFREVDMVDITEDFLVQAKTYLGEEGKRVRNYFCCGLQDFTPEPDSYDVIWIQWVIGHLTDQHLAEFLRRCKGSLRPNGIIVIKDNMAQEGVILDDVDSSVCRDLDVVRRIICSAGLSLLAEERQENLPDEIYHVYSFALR
FH mod: Identification of activators of human fumarate hydratase by quantitative high-throughput screening. Fumarate hydratase, mitochondrial (Homo sapiens), P07954. FH coupled MDH/diaphorase resazurin fluorescence, 15 min. Potency, µM (highest dose often 79.9 µM), without a hit: at the top dose activity change, negative = inhibition, hits mostly inhibitors. hit rate 0.22% among 54,000; further: potency means the concentration at half of the fitted maximal effect; on the % scale 0 is the no-effect control and ±100 the full control effect; the screen sought activators but most active calls are inhibition curves; nearly all actives have a fitted effect of over 45% in size
CLK4 inh: CLK4 kinase inhibition, SAR round 2; hit rate 90% among 90; Potency, µM (series often up to 76.9 µM), for inactives: at the highest dose activity, negative = inhibition, usual class: inhibitors; shares compounds with NTMT1 inh; recombinant Clk4, Kinase-Glo ATP luminescence, 4.5 h; AID 493204
Sfp PPTase inh: inhibits purified B. subtilis Sfp PPTase. hit rate 78% among 230. shares compounds with NTMT1 inh. Potency, µM (top dose mostly 114 µM), without a hit: at the highest dose activity change, negative = inhibition, actives largely listed as inhibitors. purified Sfp PPTase enzyme activity, qHTS
HM489 growth: B. subtilis HM489 growth inhibition | shares compounds with NTMT1 inh | B. subtilis HM489 (acpS-) growth, BacTiter-Glo, 5 h | Potency, µM (series often up to 114 µM), without a hit: top-dose activity change, negative = inhibition, most hits filed as inhibitors | hit rate 50% among 220 | AID 540353
Sfp gel opt: Sfp PPTase inhibition, gel-based detection; shares compounds with NTMT1 inh; purified Sfp PPTase, gel-based product detection; Potency, µM (doses to about 250 µM), without a hit: at the top dose activity change, negative = inhibition, actives largely listed as inhibitors; hit rate 54% among 220
Sfp inh gel: inhibits B. subtilis Sfp PPTase in gel-based assay | shares compounds with NTMT1 inh | purified Sfp PPTase, gel-based product detection | Potency, µM (titrated, usually from 250 µM), without a hit: at the highest dose activity change, negative = inhibition, usual class: inhibitors | hit rate 90% among 45
Sfp SAR2: inhibitors of Bacillus subtilis Sfp PPTase, SAR round 2 | shares compounds with NTMT1 inh | purified Sfp enzyme, PPTase activity, qHTS | Potency, µM (titrated, usually from 57.1 µM), for the others: at the top dose activity change, negative = inhibition, actives largely listed as inhibitors | hit rate 87% among 230 | AID 602370
hGST ctr: counter-screen for Sfp PPTase inhibitors: hGST A1-1 inhibition; shares compounds with NTMT1 inh; hGST A1-1 enzyme activity counter-screen, qHTS; Potency, µM (highest dose often 114 µM), for the others: at the highest dose activity change, negative = inhibition, hits mostly inhibitors; 55 tested, under 10 active
HSD17B4 counter: inhibits human HSD17B4, off-target for HPGD inhibitors | shares compounds with NTMT1 inh | purified HSD17B4, estradiol/NAD+, NADH fluorescence | Potency, µM (doses to about 57.1 µM), for inactives: at the top dose activity change, negative = inhibition, actives largely listed as inhibitors | hit rate 10% among 230 | AID 743187
ALDH1A1 counter: ALDH1A1 (human) inhibition, HPGD counter-screen. shares compounds with NTMT1 inh. recombinant ALDH1A1, NADH fluorescence, propionaldehyde/NAD+. Potency, µM (top dose mostly 57.1 µM), for the others: top-dose activity change, negative = inhibition, hits mostly inhibitors. hit rate 93% among 230
NNMT counter: counter-screen for NTMT1 inhibitors: human NNMT inhibition; Potency, µM (titrated, usually from 57.1 µM), inactives show top-dose activity, negative = inhibition, most hits filed as inhibitors; NNMT MTase-Glo luminescence, SAH detection; hit rate 10% among 120; shares compounds with NTMT1 inh
* = called active by the depositor; i = inactive; u = inconclusive; x = no result shown; ! = a repeat was not active; [ ] = remark or other dose. This excerpt belongs to a sample that is enriched for hits. The call rests on the fitted dose curve; in most records, active means well fitted curve in the direction sought with a large enough effect; inconclusive means small, poorly fitted or top-dose-only effect, or another doubt; inactive means no such curve, though single readings can be large; an effect the other way counts as inactive or inconclusive.

SMILES | B2AR arrestin ag | PTAP-TSG101 blk | GALK inhibitor | GALC G270D up | NTMT1 inh | FH mod | Sfp PPTase inh | HM489 growth | Sfp gel opt | Sfp SAR2 | HSD17B4 counter | ALDH1A1 counter | others
c1nc(N2CCNCC2)c2cc(-c3ccc4c(c3)OCO4)ccc2n1 | x | x | x | x | u | x | x | x | x | x | x | x | CLK4 inh=0.58µM*
O=C(O)c1cc(-c2c(-c3ccccc3)nn3ccccc23)n[nH]c1=O | x | x | x | x | -6%[57.5 µM] | 0% | x | x | x | x | x | x
CC(=O)Nc1sc2c(c1-c1nc3ccccc3s1)CCN(C(=O)OC(C)(C)C)C2 | x | x | x | x | -1% | x | x | x | x | x | x | x
COc1cc(NC(=O)c2cc(S(=O)(=O)N3CCC(C)CC3)cn2C)cc(OC)c1OC | i | i | -5% | i | 5% | 4% | x | x | x | x | x | x
CCCC(=O)c1cc(O)c(O)cc1O | x | x | x | i | 40µM* | u | x | x | x | x | x | x
Cc1cc(C)nc(NC(=S)N2CCN(c3cc(C#N)cc(C#N)c3)CC2)c1 | x | x | x | x | u | x | 2.4µM* | 93% | -73% | 0.65µM* | -13% | 17µM*
COc1cccc(NC(=S)N2CCN(c3ccc(Cl)c(Cl)c3)CC2)n1 | x | x | x | x | x | x | u | 30% | 95µM* | 8.1µM* | u | 6.1µM* | Sfp inh gel=107µM*;hGST ctr=u
N#CC(c1ccnc(NCCc2cccnc2)n1)c1nc2ccccc2s1 (stereo unspecified) | x | x | x | x | u | -3%[53.3 µM] | x | x | x | x | x | x
C[C@@H](O)c1ccc(-c2ccc3ncnc(NCc4cccs4)c3c2)o1 | x | x | x | x | -10%[57.5 µM] | x | x | x | x | x | x | x | CLK4 inh=1.5µM*
Cc1nc(C#Cc2ccnc(Cl)c2)c(C)n1-c1ccc(OC(F)(F)F)cc1 | x | x | x | x | u | -14% | x | x | x | x | x | x | NNMT counter=-17%
Cc1cc(C)nc(NC(=S)N2CCN(c3ncccc3C#N)CC2)c1 | x | x | x | x | u | x | 0.58µM* | u | u | 1.2µM* | -29% | 22µM* | hGST ctr=u
CCCN(CCC)CC(O)Cn1cc(/C=C/C(=O)c2ccc(OCC)cc2)c2ccccc21 (stereo unspecified) | i | i | 1% | 35µM* | -4% | -10% | x | x | x | x | x | x
COc1ccccc1NC(=O)Nc1ccc2ccccc2c1 | x | x | x | x | -9%[57.5 µM] | u | x | x | x | x | x | x | NNMT counter=-14%
Cc1ccnc(NC(=S)N2CCN(c3cccc(C(F)(F)F)c3)C2)c1 | x | x | x | x | -11%[57.5 µM] | x | 3% | -28% | u | 0.81µM* | -8% | 22µM*
COc1cc(NC(=S)N2CCN(c3cccc(C(F)(F)F)c3)CC2)nc2ccccc12 | x | x | x | x | u | x | 1.9µM* | 47µM* | 0.79µM* | 0.65µM* | -57% | 5.4µM*
CC(C)(C)C1CCc2oc3ccc(NS(=O)(=O)c4cc(Cl)ccc4Cl)cc3c2C1 (stereo unspecified) | i | i | 2% | i | -11% | -35% | x | x | x | x | x | x
COc1cccc(NC(=S)N2CCN(c3ncc(C(F)(F)F)cc3Cl)CC2)n1 | x | x | x | x | u | x | u | 12% | 5% | 4.6µM* | -13% | 1.1µM*
